The source of these data is PubChem BioAssay (Tox21).

Assay [1] in a line: qHTS assay to identify small molecule antagonists of the glucocorticoid receptor (GR) signaling pathway - cell viability counter screen (AID 720693). Note: nearly all actives have a fitted effect of over 55% in size. Background: Quantitative high-throughput screening tests each substance at several concentrations.
A short description of assay [2]: qHTS assay for identifying genotoxic compounds that show differential cytotoxicity against isogenic chicken DT40 cell lines with known DNA damage response pathways - wild type cell line (AID 743012). Note: nearly all actives have a fitted effect of over 60% in size. Note: potency is the fitted concentration of half-maximal effect. The essentials:
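Viability by ATP luminescence (CellTiter-Glo, 30 min RT) after 40 h compound treatment at 37 C/5% CO2, using 300 parental DNA repair-proficient DT40 cells per well.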

Assay [3] is described as follows: qHTS assay for identifying genotoxic compounds that show differential cytotoxicity against isogenic chicken DT40 cell lines with known DNA damage response pathways - Rev3 mutant cell line (AID 743014). Note: nearly all actives have a fitted effect of over 55% in size. Note: potency is the fitted concentration of half-maximal effect.
Assay [4] in a line: qHTS assay to identify small molecule antagonists of the androgen receptor (AR) signaling pathway - cell viability counter screen (AID 743033; note: nearly all actives have a fitted effect of over 45% in size; note: potency is the fitted concentration of half-maximal effect).
Assay [5] is described as follows: qHTS assay to identify small molecule antagonists of the androgen receptor (AR) signaling pathway using the MDA cell line - cell viability counter screen (AID 743041; note: nearly all actives have a fitted effect of over 45% in size). Put shortly: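 Viability read by CellTiter-Fluor fluorescence in the same wells as the antagonist screen, added after 15.5 h of a 16 h, 37C exposure. Human breast carcinoma MDA-kb2 AR-luc cells, compounds co-dosed with agonist R1881.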

A short description of assay [6]: qHTS assay to identify small molecule antagonists of the thyroid receptor (TR) signaling pathway - cell viability counter screen (AID 743064). Note: nearly all actives have a fitted effect of over 50% in size. Note: potency is the fitted concentration of half-maximal effect. Put shortly:
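GH3.TRE-Luc rat pituitary cells dosed after 4 hr plating, co-stimulated with T3 at 1 nM final, incubated 23.5 h at 37 C. Viability measured in the same wells by CellTiter-Fluor fluorescence after 30 min further at 37 C.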

Assay [7] can be described thus: qHTS assay to identify small molecule antagonists of the thyroid receptor (TR) signaling pathway (AID 743065). Note: nearly all actives have a fitted effect of over 55% in size. Note: potency is the fitted concentration of half-maximal effect. The essentials:
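Antagonism measured as loss of luciferase signal in GH3 cells stably carrying a TRE-luciferase reporter, co-treated with compound and T3 (1 nM final) for 23.5 h at 37 C. Viability was read in the same well by CellTiter-Fluor.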

In assay [8] the test system is thyroid hormone receptor (rat, GH3 cells). The assay is described as follows: qHTS assay to identify small molecule agonists of the thyroid receptor (TR) signaling pathway (AID 743066; calls by dose curve).
Assay [9] can be described thus: qHTS assay to identify small molecule antagonists of the estrogen receptor alpha (ER-alpha) signaling pathway - cell viability counter screen (AID 743074; calls by dose curve;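 note: HEK293 cells carrying ER-alpha-UAS-bla reporter stimulated with 17beta-estradiol; nearly all actives have a fitted effect of over 45% in size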).
For assay [10], the target named is Estrogen receptor (Homo sapiens) (UniProt P03372). Description: qHTS assay to identify small molecule agonists of the estrogen receptor alpha (ER-alpha) signaling pathway (AID 743075; calls by dose curve;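 note: HEK293 GripTite cells with ER-alpha and UAS-driven beta-lactamase reporter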; note: potency is the fitted concentration of half-maximal effect).
For assay [11] the target is unchanged. The assay is described as follows: qHTS assay to identify small molecule agonists of the estrogen receptor alpha (ER-alpha) signaling pathway using the BG1 cell line (AID 743079). Note: nearly all actives have a fitted effect of over 20% in size. Note: potency is the fitted concentration of half-maximal effect.
Assay [12] is described as follows: qHTS assay to identify small molecule antagonists of the estrogen receptor alpha (ER-alpha) signaling pathway using the BG1 cell line (AID 743080; calls by dose curve;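 note: BG1 cells stimulated with 17beta-estradiol alongside compound; nearly all actives have a fitted effect of over 25% in size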; note: potency is the fitted concentration of half-maximal effect). The essentials: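 Quantitative HTS on the Tox21 10K library: BG1 cells with endogenous ER-alpha and ERE-luciferase reporter, 17beta-estradiol stimulation, 21.5 h compound exposure, luminescence endpoint with parallel fluorescence cytotoxicity counter-read.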

Assay [13] in a line: qHTS assay to identify small molecule antagonists of the estrogen receptor alpha (ER-alpha) signaling pathway using the BG1 cell line - cell viability counter screen (AID 743081).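 Note: compound given together with 17beta-estradiol as the ER stimulus; nearly all actives have a fitted effect of over 45% in size.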 Note: potency is the fitted concentration of half-maximal effect.
Assay [14] concerns the target Aromatase (Homo sapiens) (UniProt P11511). The assay is described as follows: qHTS assay to identify aromatase inhibitors (AID 743083). Note: nearly all actives have a fitted effect of over 55% in size. Note: potency is the fitted concentration of half-maximal effect.
Assay [15] has as its target Androgen receptor (Homo sapiens) (UniProt P10275). Description: qHTS assay to identify small molecule antagonists of the androgen receptor (AR) signaling pathway (AID 743035; active = well fitted inhibition curve with a large enough effect in the signal ratio in the repeat runs, not every such curve was filed as active; inconclusive = weak or mixed curves, or effect the other way; inactive = no such curve, though single readings can be large or run the other way; the % refers to the signal ratio; note: potency is the fitted concentration of half-maximal effect). The essentials:
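Antagonist mode: AR-bla HEK293 cells co-treated with test compounds and agonist R1881 for 16 h at 37C, 5% CO2. Beta-lactamase activity read as FRET fluorescence after 2 h room-temperature substrate loading.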

Assay [16] concerns the target Estrogen receptor (Homo sapiens) (UniProt P03372). The assay is described as follows: qHTS assay to identify small molecule antagonists of the estrogen receptor alpha (ER-alpha) signaling pathway (AID 743069; active = well fitted curve in the direction sought with a large enough effect in the signal ratio in the repeat runs, not every such curve was filed as active; inconclusive = weak or mixed curves, or effect the other way; inactive = no such curve, though single readings can be large or run the other way; the % refers to the signal ratio; note: potency is the fitted concentration of half-maximal effect). Put shortly: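 Antagonist mode: compounds in DMSO were co-added with 17beta-estradiol to ER-alpha-bla HEK293 cells (2% charcoal-stripped serum) and left 18 h at 37C. Reporter inhibition was measured as FRET fluorescence after 2 h LiveBLAzer substrate at room temperature.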

Assay [17] is described as follows: qHTS assay for identifying genotoxic compounds that show differential cytotoxicity against isogenic chicken DT40 cell lines with known DNA damage response pathways - Rad54/Ku70 mutant cell line (AID 743015). Note: nearly all actives have a fitted effect of over 60% in size. Note: potency is the fitted concentration of half-maximal effect.
Assay [18] addresses Androgen receptor (Homo sapiens) (UniProt P10275). The assay is described as follows: qHTS assay to identify small molecule agonists of the androgen receptor (AR) signaling pathway (AID 743036; active = well fitted activation curve with a large enough effect in the signal ratio in the repeat runs, with a control signal flat, not every such curve was filed as active; inconclusive = weak or mixed curves, or effect the other way; inactive = no such curve, though single readings can be large or run the other way; the % refers to the signal ratio). Put shortly: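 AR-UAS-bla HEK293 cells, plated 4 h before dosing, were treated with compound for 16 h at 37C. beta-Lactamase reporter read after 2 h with LiveBLAzer B/G FRET substrate at room temperature.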

The target is the same in assay [19]. The assay is described as follows: qHTS assay to identify small molecule agonists of the androgen receptor (AR) signaling pathway using the MDA cell line (AID 743040; note: nearly all actives have a fitted effect of over 20% in size). To be noted: MDA-kb2 AR-luc cells, MMTV luciferase, 16 h; activity change: at 70.3 µM (top of the series), stronger effect = higher value. The essentials: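 Luciferase agonist assay: 16 h compound exposure at 37C without CO2 in MDA-kb2 AR-luc cells, whose MMTV promoter responds to both AR and GR. Luminescence measured after 30 min room-temperature incubation with ONE-Glo.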

For assay [20] the target is unchanged. Description: qHTS assay to identify small molecule antagonists of the androgen receptor (AR) signaling pathway using the MDA cell line (AID 743042). Put shortly: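 Antagonist mode: compounds plus R1881 agonist added to MDA-kb2 AR-luc cells, incubated 16 h at 37C. Luciferase reporter luminescence quantified, with multiplexed CellTiter-Fluor readout for cell viability.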

Structures are written as SMILES. “And” between values parts separate entries of the source, which are not always exact repeats. Equal values may be shown once. A structure can be active in one record and inactive in another. The source made the active and inactive calls. Unless noted, calls come from the whole dose curve; as a rule, active = well fitted curve in the direction sought with a large enough effect in the repeat runs; inconclusive = weak or mixed curves; inactive = no such curve, though single readings can be large; an effect the other way counts as inactive or inconclusive.

Chain of Estrogen receptor (Homo sapiens) (P03372 whole entry, looked up): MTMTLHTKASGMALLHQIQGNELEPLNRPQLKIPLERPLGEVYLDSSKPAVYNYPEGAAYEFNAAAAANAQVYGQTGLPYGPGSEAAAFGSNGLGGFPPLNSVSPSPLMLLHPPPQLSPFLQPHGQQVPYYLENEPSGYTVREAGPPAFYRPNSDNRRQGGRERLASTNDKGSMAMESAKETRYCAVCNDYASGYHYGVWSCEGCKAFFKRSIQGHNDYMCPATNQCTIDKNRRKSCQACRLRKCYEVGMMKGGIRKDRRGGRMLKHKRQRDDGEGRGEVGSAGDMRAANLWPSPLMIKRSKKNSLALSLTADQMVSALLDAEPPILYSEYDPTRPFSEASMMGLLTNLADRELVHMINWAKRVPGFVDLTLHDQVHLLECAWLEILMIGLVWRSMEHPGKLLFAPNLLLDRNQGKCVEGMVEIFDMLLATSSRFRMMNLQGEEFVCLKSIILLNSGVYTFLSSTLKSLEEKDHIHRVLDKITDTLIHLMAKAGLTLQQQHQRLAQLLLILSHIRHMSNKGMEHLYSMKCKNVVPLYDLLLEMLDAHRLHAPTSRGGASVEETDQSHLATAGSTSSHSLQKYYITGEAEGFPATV
Chain of Androgen receptor (Homo sapiens) (P10275 whole entry, looked up): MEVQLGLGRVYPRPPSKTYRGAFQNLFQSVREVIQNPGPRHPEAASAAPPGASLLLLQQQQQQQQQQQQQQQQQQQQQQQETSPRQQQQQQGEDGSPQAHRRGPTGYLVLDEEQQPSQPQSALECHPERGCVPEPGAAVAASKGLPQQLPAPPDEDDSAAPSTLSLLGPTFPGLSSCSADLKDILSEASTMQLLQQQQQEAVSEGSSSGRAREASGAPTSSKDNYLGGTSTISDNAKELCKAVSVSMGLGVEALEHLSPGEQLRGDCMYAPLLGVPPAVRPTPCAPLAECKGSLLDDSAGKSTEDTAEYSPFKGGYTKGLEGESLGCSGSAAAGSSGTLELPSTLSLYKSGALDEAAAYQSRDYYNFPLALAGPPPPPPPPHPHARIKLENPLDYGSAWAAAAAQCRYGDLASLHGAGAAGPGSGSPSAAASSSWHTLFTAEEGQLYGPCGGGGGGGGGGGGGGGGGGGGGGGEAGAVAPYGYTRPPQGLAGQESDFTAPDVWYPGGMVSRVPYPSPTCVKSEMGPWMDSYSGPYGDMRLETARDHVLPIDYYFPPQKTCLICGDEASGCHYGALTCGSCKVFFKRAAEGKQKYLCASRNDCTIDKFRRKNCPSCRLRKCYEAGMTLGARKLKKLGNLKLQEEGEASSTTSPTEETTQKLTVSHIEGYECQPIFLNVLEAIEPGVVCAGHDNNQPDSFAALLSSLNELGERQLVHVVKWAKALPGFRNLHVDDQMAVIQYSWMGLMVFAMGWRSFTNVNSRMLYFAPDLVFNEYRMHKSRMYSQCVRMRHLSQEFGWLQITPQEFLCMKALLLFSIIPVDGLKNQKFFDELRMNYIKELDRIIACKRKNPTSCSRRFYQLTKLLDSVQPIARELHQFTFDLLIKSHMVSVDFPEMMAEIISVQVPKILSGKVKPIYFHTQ
Chain of Aromatase (Homo sapiens) (P11511 whole entry, looked up): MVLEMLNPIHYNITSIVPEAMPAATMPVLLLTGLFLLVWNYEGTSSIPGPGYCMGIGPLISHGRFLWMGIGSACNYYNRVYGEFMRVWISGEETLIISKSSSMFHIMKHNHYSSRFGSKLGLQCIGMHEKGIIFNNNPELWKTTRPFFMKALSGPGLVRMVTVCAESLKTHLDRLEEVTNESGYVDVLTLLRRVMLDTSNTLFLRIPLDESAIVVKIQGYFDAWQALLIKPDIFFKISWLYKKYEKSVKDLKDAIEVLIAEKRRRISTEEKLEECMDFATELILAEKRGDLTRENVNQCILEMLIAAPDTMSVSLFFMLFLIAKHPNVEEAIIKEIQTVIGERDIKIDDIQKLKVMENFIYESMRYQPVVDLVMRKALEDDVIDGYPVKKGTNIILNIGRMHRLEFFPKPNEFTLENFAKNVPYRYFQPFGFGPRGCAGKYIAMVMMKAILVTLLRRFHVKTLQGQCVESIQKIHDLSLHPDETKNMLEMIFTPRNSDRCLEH

With `CCN(CC)C(=O)SCc1ccc(Cl)cc1`, the Potency result in [1], in assay [4], in assay [5], in assay [6], in [7] and in assay [8] was “inactive” in each case. The Potency entry in [9], in [10], in assay [11], in [12], in assay [13] and in assay [14] was “inactive” throughout. Also, the Potency was 43.3 µM (active) in [2] and 21.7 µM (active) in assay [3].
Consider `CC(C)c1ccc(CO)cc1`, for which the Potency entry in [1], in assay [2], in assay [3], in assay [4], in [15] and in assay [5] was “inactive” each time. The Potency result in assay [6], in assay [7], in assay [8], in assay [9], in assay [12] and in [13] was “inactive” in each case. In assay [14], the Potency result was “inactive”. In addition, the Potency in assay [10] is 43.7 µM [inconclusive] (active) and inactive; in assay [11], 54.5 µM (active) and inactive.
Consider `Nn1cnnc1`, for which the Potency result in assay [1], in assay [2], in assay [3], in assay [4], in assay [5] and in assay [6] was “inactive” throughout. Also, the Potency entry in [7], in [8], in assay [9], in assay [10], in assay [11] and in assay [12] was “inactive” throughout. Also, the Potency result in assay [13] and in assay [14] was “inactive” each time.
Turning to `Cc1ccc2c(c1N)C(=O)c1ccccc1C2=O`, the Potency result in [1], in assay [2], in assay [3], in assay [4], in [5] and in assay [7] was “inactive” in each case. Besides, the Potency entry in assay [8], in [16], in [9] and in assay [14] was “inactive” each time. Also, the Potency in assay [6] was 67.8 µM (active); in assay [10], 389 nM [inconclusive] (active); in assay [11], 3.03 µM (active) and 4.33 µM (active); in [13], 30.3 µM (active) and 27.3 µM (active).
In the case of `CC(C)(c1cc(Cl)c(O)c(Cl)c1)c1cc(Cl)c(O)c(Cl)c1`, the Potency entry in [1], in assay [2], in [3], in assay [17], in [5] and in [13] was “inactive” throughout. Also, the Potency entry in assay [14] was “inactive”. Besides, the Potency entry in assay [6] was “inactive and 61.1 µM (active)”; in assay [7], 21.7 µM (active) and 48.6 µM (active).
For the compound `CCC(C)(c1ccc(O)cc1)c1ccc(O)cc1`, the Potency result in assay [1], in assay [4], in assay [5], in assay [8], in assay [9] and in assay [12] was “inactive” throughout. Moreover, in [13], the Potency result was “inactive”. The Potency is 27.3 µM (active) in [2]; 61.1 µM (active) and 34.4 µM (active) in assay [3]; 30.6 µM (active) in assay [17]; 61.1 µM (active) in assay [7]; 195 nM [inconclusive] (active) and 1.95 µM [inconclusive] (active) in assay [10]; 243 nM (active) and 273 nM (active) in assay [11]. Besides, the Potency in assay [14] was 61.1 µM (active) and inactive.
Regarding `Oc1cc(Cl)ccc1Cl`, the Potency entry in assay [1], in assay [2], in assay [3], in assay [17], in assay [4] and in [5] was “inactive” in each case. Moreover, the Potency entry in [6], in assay [7], in assay [8], in assay [13] and in assay [14] was “inactive” in each case.
Regarding `CC(C)Oc1cc(-n2nc(C(C)(C)C)oc2=O)c(Cl)cc1Cl`, the Potency entry in assay [1], in assay [18], in [19], in assay [5], in assay [8] and in assay [9] was “inactive” throughout. Further, the Potency result in assay [10] and in assay [13] was “inactive” each time. In addition, the Potency is 5.45 µM (active) in [2]; 6.11 µM (active) in assay [3]; 11 µM (active) in assay [4]; 43 µM (active) and 12.3 µM (active) in assay [15]; 38.6 µM (active) in assay [20]; 53.7 µM (active) in [6]. Further, the Potency was 67.6 µM (active) in [7]; 61.6 µM [inconclusive] (active) in assay [16]; 47.9 µM (active) in assay [12]; 60.3 µM (active) and 17.2 µM (active) in assay [14].
Take `CCOC(=S)S`: the Potency result in [1], in [6], in assay [8], in assay [9] and in [13] was “inactive” throughout. The Potency in assay [2] was 24.3 µM (active) and 16.3 µM (active); in assay [3], 21.7 µM (active) and 16.3 µM (active); in assay [17], 24.3 µM (active) and 16.3 µM (active); in assay [4], 13.8 µM (active) and 8.26 µM (active); in assay [7], 51.7 µM (active); in assay [14] it was 68.6 µM (active) and 58 µM (active).
In the case of `O=P(Oc1ccccc1)(Oc1ccccc1)Oc1ccccc1`, the Potency result in [1], in assay [4], in assay [5], in assay [6], in assay [7] and in assay [8] was “inactive” throughout. Further, the Potency entry in assay [9], in [10], in [12], in assay [13] and in assay [14] was “inactive” each time. Also, the Potency in [2] was 54.2 µM (active) and 48.6 µM (active); in assay [3] it was 60.8 µM (active) and 48.6 µM (active); in [11], 6.08 µM (active).
As for `c1ccc(N=Nc2ccccc2)cc1`, the Potency result in [1], in assay [2], in [3], in assay [17], in assay [4] and in [5] was “inactive” throughout. The Potency entry in assay [6], in assay [7], in assay [8], in assay [9], in assay [13] and in assay [14] was “inactive” throughout.
Regarding `Nc1ccc(-c2ccc(N)c(N)c2)cc1N`, the Potency result in assay [1], in assay [4], in assay [9] and in assay [13] was “inactive” each time. Further, the Potency in assay [2] is 60.9 µM (active) and 9.69 µM (active); in [3] it was 60.9 µM (active) and 12.2 µM (active); in assay [17], 68.4 µM (active) and 12.2 µM (active); in [14], 6.09 µM (active) and inactive.
